Measured values published in PubChem BioAssay (NCI).
This is part of a sample that, as a whole, favours compounds with a hit. Of some 83,000 tested, about 20% had one in any assay.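 For each line, cells grew in 96-well plates with the test compound present at a single concentration for 48 hours.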 Calls of active or inactive are those of the source. The calls were made as follows: active = growth percent below 10; inactive = the rest.

These molecules were tested on NCI/ADR-RES ovarian (assay: NCI-60 one-dose screen, 48 h (100 = growth as untreated, 0 = no growth, -100 = all killed)). Conditions: 10 µM.

| SMILES | growth |
| --- | --- |
| O=C(NO)c1ccc(CNC(=O)[C@H]2Cc3c([nH]c4ccccc34)[C@H](c3ccccc3)N2)cc1 | 63% (inactive) |
| COc1ccc2cc([C@H](C)C(=O)NCc3ccccc3)ccc2c1 | -10% (active) |
| Cc1noc2c(Cc3ccccc3)nn(CC(=O)N/N=C/c3ccc(F)cc3)c(=O)c12 | 60.7% (inactive) |
| COc1cnc2c(c1)C(=O)c1c-2n(CCCNCCO)c(=O)c2cc(OC)c(OC)cc12 | 88% (inactive) |
| CN1CCc2c(sc3ncnc(N/N=C/c4cn(-c5ccccc5)nc4-c4ccc(Cl)cc4)c23)C1 | -35.3% (active) |
| N#Cc1c(NC(=O)c2ccc(C(F)(F)F)cc2C(F)(F)F)sc2c1CCC(=O)C2 | 1.12% (active) |
| O=C1N/C(=N\c2nccs2)S/C1=C\c1cccs1 | -0.769% (active) |
| CC(=O)c1ccc(Nc2nc(SC(C)C)nc(-c3ccccc3)c2C#N)cc1 | 1.21% (active) |
| O=C(CNc1nc(-c2ccccc2)cs1)Nc1ccc([N+](=O)[O-])cc1Cl | -7% (active) |
| O=C(NO)c1ccc(Cn2ccc3c(Nc4ccccc4)ncnc32)cc1 | -29.4% (active) |
| O=C(NO)c1ccc(CN2CCN(c3nc(-c4ccccc4)c4ccccc4n3)CC2)cc1 | -36.1% (active) |

Each molecule was assayed on T-47D breast in the same assay as above. Conditions: 10 µM.

| SMILES | growth |
| --- | --- |
| COc1ccc(-c2cc(C(=O)N=Nc3c(O)[nH]c4ccc(Br)cc34)c3ccccc3n2)cc1 | 58.4% (inactive) |
| CC(=O)c1ccc(Nc2nc(SCCC(C)C)nc(-c3ccc(F)cc3)c2C#N)cc1 | 68.3% (inactive) |
| Clc1cccc(N/N=C/c2c[nH]c3ccccc23)n1 | 27.4% (inactive) |
| O=[N+]([O-])c1ccc(-c2nc(-c3ccccc3)c(-c3ccccc3)n2-c2ccc(S(=O)(=O)Nc3ncccn3)cc2)cc1 | 10.2% (inactive) |
| O=C(CSc1nnc(-c2ccc3nc(-c4ccc(Cl)cc4)[nH]c3c2)o1)Nc1ccc(Cl)cc1 | 28% (inactive) |
| CCOC(=O)c1c(CSc2ccccc2)n(C)c2cc(CN(C)C)c(O)c(CN(C)C)c12 | 50.2% (inactive) |
| N#Cc1c(NC(=O)c2cccc(C(F)(F)F)c2)sc2c1CCC(O)=C2 | 16.5% (inactive) |
| Cc1ccc(-c2nc(Nc3ccc(S(N)(=O)=O)cc3)c3ccccc3n2)cc1 | 40.5% (inactive) |
| Cc1ccc2nc(COc3ccc(C(=O)NNC(=S)NC(=O)c4ccccc4)cc3)[nH]c2c1 | 60.5% (inactive) |
| O=C(CNc1nc(-c2ccccc2)cs1)Nc1cccc([N+](=O)[O-])c1 | -49.9% (active) |
| CC(=O)Nc1ccc(-c2cn(-c3cccc(C(=O)Nc4cccc(OC(F)(F)F)c4)c3)nn2)cn1 | 93.2% (inactive) |
| OCCCNc1oc(-c2ccccc2)nc1[P+](c1ccccc1)(c1ccccc1)c1ccccc1 | 7.19% (active) |
| CC(C)Sc1nc(NC2CC2)c(C#N)c(-c2ccccc2)n1 | 92.7% (inactive) |
| OCCNc1oc(-c2ccccc2)nc1[P+](c1ccccc1)(c1ccccc1)c1ccccc1 | 4.49% (active) |
| C/C(=C\c1ccc(O)cc1O)c1ccc2ccc(O)cc2[o+]1 | 56% (inactive) |
| Cc1noc2c(Cc3ccc([N+](=O)[O-])cc3)nn(CC(=O)N/N=C/c3ccc(Cl)cc3)c(=O)c12 | 43.8% (inactive) |
| CCOC(=O)CNC(=O)CN(Cc1ccccc1)C(=O)[C@@]1(C)CCC[C@]2(C)[C@H]3CC4C(C(C)C)=C[C@]3(CC[C@H]21)[C@@H]1C(=O)CCC(=O)[C@H]41 | 52.2% (inactive) |
| O=C(CSc1nnc(-c2c[nH]c3ccccc23)n1-c1ccccc1)c1ccc(Cl)cc1 | 54.6% (inactive) |
| COc1ccc(-c2cc(C(=O)N=Nc3c(O)[nH]c4ccc(F)cc34)c3ccccc3n2)cc1 | 75.9% (inactive) |
| O=C1Nc2ccc(Cl)cc2/C1=C/c1ccc(OCc2ccccn2)cc1 | 69% (inactive) |
| Cc1noc2c(Cc3ccccc3)nn(CC(=O)N/N=C/c3ccc(Cl)cc3)c(=O)c12 | 9.05% (active) |
| COc1ccc2[nH]c(=O)c(CSc3cccc(N)c3)cc2c1 | 37.5% (inactive) |
| COc1ccc(C(=O)/C=C/c2cc(F)cc(C(F)(F)F)c2)cc1S(N)(=O)=O | 6.93% (active) |
| Nc1cc(-c2cccc(C(=O)NCc3ccc4c(c3)OCO4)c2)ccn1 | 77.4% (inactive) |
| Cc1ccc(/C(N)=N/c2sc(-c3ccccc3)nc2-c2ccccc2)cc1 | 58.3% (inactive) |
| CN(C(=O)c1ccc(C(C)(C)C)cc1)c1sc2c(c1C#N)CCC(=O)C2 | -40.3% (active) |
